# Rab9 prom act: qHTS Assay for Rab9 Promoter Activators | AID 485297, 2010 | Potency, µM (doses to about 9.22 µM), actives largely listed as activators | Huh7 Rab9 promoter-luciferase reporter, luminescence, 24 h | hit rate 2.8% among 320,000; further: nearly all actives have a fitted effect of over 60% in size
#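 Luminescence from Amplite-detected luciferase (10 minutes, ambient) reports Rab9 promoter activation. Before that, stable Rab9-luciferase Huh7 cells (1500/well, reduced-serum OP-MEM I plus 10% FBS) were exposed to compound for 24 hours at 37C.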
# p53 reactivation: qHTS assay for re-activators of p53 using a Luc reporter; H1299 p53-A138V BP100-luciferase reporter, luminescence, 24 h; Potency, µM (highest dose often 92.2 µM), usual class: activators; hit rate 0.063% among 320,000; further: nearly all actives have a fitted effect of over 45% in size
#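 p53-null H1299 cells stably carrying temperature-sensitive p53-A138V and a BP100-luciferase reporter were pinned with compounds (4-point, 1:5 series) and held 24 hrs at 37 deg C. Luminescence was read 10 min after detection reagent.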
# SMN2 splice enh: qHTS Assay for Enhancers of SMN2 Splice Variant Expression. hit rate 2.8% among 210,000. Potency, µM (doses to about 46.1 µM), usual class: activators. HEK293 SMN2-luciferase splicing reporter, luminescence, 30-36 h; further: nearly all actives have a fitted effect of over 55% in size
#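 qHTS luciferase splicing reporter: luminescence rises when SMN2 exon 7 is included in transfected HEK293 cells. Compound exposure lasted 30-36 h at 37C, with 4.5 mM final sodium butyrate as control, followed by a ONE-Glo read.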
# ELG1 genotox: qHTS screen for small molecules that induce genotoxicity in human embryonic kidney (HEK293T) cells expressing luciferase-tagged ELG1; HEK293T ELG1-luciferase reporter, luminescence, 16 h; Potency, µM (doses to about 46 µM), hits mostly activators; hit rate 1.3% among 330,000; AID 504466, 2011; further: nearly all actives have a fitted effect of over 60% in size
#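 Luminescence read-out: rising ELG1-luciferase signal, reflecting elevated ELG1 protein under genetic stress, flags genotoxic compounds. Cells were treated for 16 hr at 37 °C before ONE-Glo detection.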
# NPC1 prom act: qHTS Assay for NPC1 Promoter Activators; Huh7 NPC1 promoter luciferase reporter, 24 h; Potency, µM (doses to about 9.22 µM), actives largely listed as activators; hit rate 2.4% among 320,000; further: nearly all actives have a fitted effect of over 60% in size
#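 Quantitative HTS used a cell-based reporter: Huh7 cells stably bearing the NPC1 promoter upstream of luciferase were treated with compounds for 24 h, and promoter activation was read as luminescence.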
# FLuc counter: qHTS profiling assay for firefly luciferase inhibitor/activator using purifed enzyme and Km concentrations of substrates (counterscreen for miR-21 project); hit rate 6.9% among 360,000; Potency, µM (doses to about 57.5 µM), usual class: inhibitors; purified FLuc, Km substrates, luminescence inhibition; Luciferin 4-monooxygenase (Photinus pyralis), P08659; further: nearly all actives have a fitted effect of over 55% in size
# Target sequence (P08659 whole entry, looked up): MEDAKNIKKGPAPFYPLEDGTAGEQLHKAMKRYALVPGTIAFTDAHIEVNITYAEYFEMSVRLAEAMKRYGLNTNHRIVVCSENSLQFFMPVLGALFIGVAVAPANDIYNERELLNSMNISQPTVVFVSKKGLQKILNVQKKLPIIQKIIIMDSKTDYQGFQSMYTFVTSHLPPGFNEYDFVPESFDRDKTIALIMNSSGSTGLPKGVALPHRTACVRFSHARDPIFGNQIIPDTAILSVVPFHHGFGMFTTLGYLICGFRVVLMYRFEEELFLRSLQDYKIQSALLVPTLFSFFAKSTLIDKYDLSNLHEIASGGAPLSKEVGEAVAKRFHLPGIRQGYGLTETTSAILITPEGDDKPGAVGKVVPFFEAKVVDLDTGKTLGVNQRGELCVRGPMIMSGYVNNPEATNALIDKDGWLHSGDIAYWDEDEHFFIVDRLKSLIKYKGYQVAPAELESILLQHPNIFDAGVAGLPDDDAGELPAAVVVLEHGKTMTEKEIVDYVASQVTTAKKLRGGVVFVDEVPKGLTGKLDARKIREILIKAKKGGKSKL
#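 Purified P. pyralis luciferase, 10 nM final, with Km-level 10 uM D-luciferin and 10 uM ATP in 50 mM Tris acetate pH 7.5, 10 mM Mg acetate, 0.01% Tween-20, 0.05% BSA; 6-point qHTS titration about 60 µM downward; luminescence read.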
# Numbers stand for hits; 0 = inactive; ? = inconclusive; - = no result given; [ ] = another dose, or the depositor's remark. An excerpt weighted towards active compounds, which were near 7.4% of everything screened. The call rests on the fitted dose curve; in most records, active means well fitted curve in the direction sought with a large enough effect; inconclusive means small, poorly fitted or top-dose-only effect, or another doubt; inactive means no such curve, though single readings can be large; an effect the other way counts as inactive or inconclusive.
SMILES,Rab9 prom act,p53 reactivation,SMN2 splice enh,ELG1 genotox,NPC1 prom act,FLuc counter
COC(=O)c1ccc2c(c1)C(C)(C)C(/C=C/c1ccccc1O)=[N+]2C,0,0,0,?,0,15.1µM
COc1ccc(-n2c(=O)c3ccccc3n(Cc3cccc(C)c3)c2=O)cc1,-,-,0,-,-,0
N#Cc1ccc(CN2C=NS(=O)(=O)c3ccccc32)cc1,0,0,-,0,0,0
CC(=O)c1c(C)[nH]c(C(=O)Nc2ccc3c(c2)OCCO3)c1C,1.26µM,?,5.62µM,?,1.78µM,4.78µM
CCOC(=O)/C(C#N)=C\c1ccc(N2CCN(C)CC2)cc1,0,0,0,0,0,12µM
CC1CCN(C(=O)CSc2nc(-c3ccc(C(C)C)cc3)no2)CC1,-,-,-,-,-,3.4µM
C/C(=N\NC(=O)c1ccc2c(c1)OCO2)c1cccnc1,3.55µM,0,-,?,?,?
CCOC(=O)c1sc(NS(=O)(=O)c2ccccc2)nc1C,0,0,0,0,0,0
CCC(=O)N/C(N)=N/c1nc2ccccc2o1,1.12µM,0,-,?,3.98µM,10.7µM
Cc1cccc(-c2nnc3sc(-c4ccccc4C)nn23)c1,0,0,0,0,0,?
COc1ccc(-c2nc3ccccc3o2)cc1OC,0,-,-,?,?,11µM
COC(=O)[C@@H]1CCCN1C(=O)CCc1nnc(CCc2c[nH]c3ccccc23)o1,0,0,-,0,0,17µM
Cc1ccc(Cn2ccn(Cc3ccccc3C)c(=O)c2=O)cc1,-,-,-,-,-,0
CCN1CCN(c2ccc(S(=O)(=O)N3CCOCC3)cc2NC(=O)/C=C/c2ccc([N+](=O)[O-])cc2)CC1,0,0,-,0,0,0
c1ccc(Nc2nc3ccccc3[nH]2)nc1,3.5µM,?,?,?,?,24µM
O=C(Nc1ccc(Cl)cc1Cl)c1ccc(-c2ccccc2)cc1,0,0,0,0,0,0
COc1cccc(CNC(=O)CSC2=Nc3ccccc3C3=NC(C)C(=O)N23)c1OC (centres undefined),-,-,-,-,-,0
Cc1nc2cc(-c3cccc(F)c3)nn2c(C)c1CCC(=O)NC1CCCCC1,-,-,0,-,-,12µM
Cc1cc(OCc2cc(C(=O)N(C)C3CCOC3)no2)cc(C)c1Cl (centres undefined),1.8µM,0,-,?,3.2µM,6µM
O=C1C=C(c2ccc3c(c2)OCO3)C[C@@H](c2ccc(Cl)cc2)C1,0,0,-,0,0,0
O=C(Cc1ccc(F)cc1)Nc1nccs1,0,0,-,0,0,0
Cc1nc(N2CCCC2)c2c(C(=O)Nc3ccc(Br)cc3F)c(C)oc2n1,-,-,-,-,-,0
Cc1nc(N/N=C/c2ccccn2)sc1C,0,0,-,0.13µM,0,0.15µM
COc1ccc(/C(C)=N/NC(=O)C2CC2)cc1,0,0,0,?,0,0
O=C1CC(SCCO)C(=O)N1c1ccc(Oc2ccccc2)cc1 (centres undefined),0,0,0,0,0,21.3µM
SMILES,Rab9 prom act,p53 reactivation,SMN2 splice enh,ELG1 genotox,NPC1 prom act,FLuc counter
O=C(Nc1ccc(C(=O)O)cc1)/C(=C\C=C\c1ccccc1)NC(=O)c1ccccc1Cl,0,0,-,0,0,0
Cn1c(=O)[nH]c2nnc(-c3ccc(Cl)c(Cl)c3)nc2c1=O,?,0,-,?,0.71µM,3.4µM
Cc1ccc(OCC(=O)Nc2cc(NC(=O)COc3ccc(C)c(C)c3)cc(C(=O)O)c2)cc1C,0,?,-,0,0,?
O=C(NC12CC3CC(CC(C3)C1)C2)c1ccc([N+](=O)[O-])o1,0,0,-,0,0,?
COC(=O)c1sc(NC(=O)COc2ccc(C)cc2)nc1C,0,0,0,0,0,17µM
COc1cc(C(=O)Nc2ccc(N(C)C)cc2)cc(OC)c1OC,0,?,-,?,0,3µM
COc1cc(O)c(C(=O)O)c(O)c1,-,-,0,-,-,-
COC(=O)c1sc(NC(=O)COc2ccccc2OC)nc1C,0,0,0,0,0,?
CCCc1cc2c(OC(=O)CC)c(-c3ccc(C(=O)OCC)o3)c(=O)oc2cc1OC,0,0,0,0,0,24µM
COc1ccccc1C(=O)Nc1cccc(OCc2cc(=O)n3c4c(sc3n2)CCCC4)c1,-,-,0,-,-,6.01µM
C/C(=N\NC(=O)COc1ccc(C)cc1C(C)C)c1ccc(-n2ccnc2)cc1,0,0,0,0,0,1.9µM
COc1ccc(OC)c(NC(=O)c2ccc(-c3nc(CSc4ccccc4)c(C)o3)cc2)c1,-,-,-,-,-,0
CC(C)[C@H](NC(=O)C1CCCC1)c1nc2ccccc2[nH]1,0,0,0,0,0,0
O=C(O)c1ccccc1OP(=O)(O)O,-,-,0,-,-,-
O=C1C(C=NCc2ccncc2)=C(O)c2ccccc21,0,0,0,0,0,0
O=C(Nc1ccc(F)c(Cl)c1)c1cc(S(=O)(=O)N2CCCc3ccccc32)ccc1F,-,-,-,-,-,12µM
Cc1ccc(NC(=O)Cn2c(=O)n(Cc3ccc4c(c3)OCO4)c(=O)c3oc4ccccc4c32)cc1C,-,-,-,-,-,0
COc1ccccc1C(=O)Nc1ccc2c(c1)nc1n2CCSC1,1.8µM,?,22µM,?,?,3µM
CCOc1ccc2nc(NC(=O)CCC(=O)c3cccs3)sc2c1,4.47µM,?,12.6µM,10.3µM,3.16µM,1.9µM
COc1ccccc1NC(=O)/C=C/c1ccc2c(c1)OCO2,?,?,11µM,0,0,6.7µM
CCOc1ccc2nc(NC(=O)CSc3ccc(Cl)cc3)sc2c1,0,0,0,0,0,?
Cc1ccc(-c2n[nH]c(=S)n2/N=C/c2c(C)[nH]n(-c3ccccc3)c2=O)cc1,0,0,0,0,0,12µM
Cc1cc2nc(-c3cccnc3SCC(=O)NC(C)C)[nH]c2cc1C,2.2µM,0,11µM,23µM,2.8µM,2.7µM
O=C(OCC(=O)N1CCN(C(=O)c2ccco2)CC1)c1cc(-c2ccccc2)nc2ccccc12,0,0,0,0,0,15µM
O=C(O)CCSC1CC(=O)N(c2ccccc2)C1=O (centres undefined),0,0,-,0,0,0
O=C(CN1CCN(S(=O)(=O)c2ccccc2)CC1)Nc1ccc(N2CCOCC2)cc1,0,0,0,0,0,0
COc1ccccc1NC(=O)C1=C(C)Nc2nc(SCc3ccccc3C)nn2C1CC(C)C (centres undefined),-,-,0,-,-,0
O=C1C(C=NCc2cccnc2)=C(O)c2ccccc21,?,?,-,2.1µM,0,1.9µM
O=C(Nc1ccc(Cl)cc1C(F)(F)F)c1cc(S(=O)(=O)NCc2ccccc2)ccc1F,-,-,-,-,-,0
CCOc1ccc(-n2c(SCC(N)=O)nc3c(oc4ccccc43)c2=O)cc1,-,-,0,-,-,0
